# Data taken from PMC7862700, “An all-to-all approach to the identification of sequence-specific readers for epigenetic DNA modifications on cytosine”.
# Legend:
# Experiment in all cases: DAPPL (digital affinity profiling via proximity ligation, sequencing); 10 mM Tris-HCl pH 7.5, 50 mM NaCl, 1 mM DTT, 4% glycerol, room temperature, 30 min; GST-TFs on glutathione beads, 16-mer random dsDNA library, 0.1% formaldehyde crosslink after washing; high values mean tight binding
# [1] = biological target: T1, FLI1 (Homo sapiens, UniProt Q01543 1-452); details: protein: recombinant; tags: N-terminal GST; dsDNA, one strand shown
# T1 sequence: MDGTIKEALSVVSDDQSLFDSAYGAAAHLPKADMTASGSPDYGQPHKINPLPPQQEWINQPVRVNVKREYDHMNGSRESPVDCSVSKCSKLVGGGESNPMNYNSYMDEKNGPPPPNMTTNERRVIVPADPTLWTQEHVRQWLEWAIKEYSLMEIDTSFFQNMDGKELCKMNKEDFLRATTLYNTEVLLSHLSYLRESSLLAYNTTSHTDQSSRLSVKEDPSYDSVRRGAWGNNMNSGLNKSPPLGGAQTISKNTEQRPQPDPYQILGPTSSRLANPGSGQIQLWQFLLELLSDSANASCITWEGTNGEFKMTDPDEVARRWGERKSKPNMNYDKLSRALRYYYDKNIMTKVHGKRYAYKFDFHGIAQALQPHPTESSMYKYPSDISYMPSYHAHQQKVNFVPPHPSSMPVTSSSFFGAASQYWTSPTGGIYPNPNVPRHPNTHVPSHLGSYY
# Summary of the method: (§1)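 In yeast, human transcription factors were expressed with a GST fusion, then pulled down on glutathione beads and given DNA barcodes. Pooled with a tag-only sample, they were exposed to 200 nmole of a 16-mer random double-stranded DNA library (Tris/NaCl/DTT/glycerol buffer, room temperature, 30 min), washed, crosslinked with 0.1% formaldehyde, proximity-ligated using BsaI/T4 ligase for 1 h at 37 °C, PCR-amplified and read on an Illumina NextSeq500. Each hexamer's frequency of reads for a factor, divided by the matching frequency for the tag-only sample, gives the binding signal.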
# [2] = biological target: T2, ELK1 (Homo sapiens, UniProt P19419 1-428); details: protein: recombinant; tags: N-terminal GST; dsDNA, one strand shown
# T2 sequence: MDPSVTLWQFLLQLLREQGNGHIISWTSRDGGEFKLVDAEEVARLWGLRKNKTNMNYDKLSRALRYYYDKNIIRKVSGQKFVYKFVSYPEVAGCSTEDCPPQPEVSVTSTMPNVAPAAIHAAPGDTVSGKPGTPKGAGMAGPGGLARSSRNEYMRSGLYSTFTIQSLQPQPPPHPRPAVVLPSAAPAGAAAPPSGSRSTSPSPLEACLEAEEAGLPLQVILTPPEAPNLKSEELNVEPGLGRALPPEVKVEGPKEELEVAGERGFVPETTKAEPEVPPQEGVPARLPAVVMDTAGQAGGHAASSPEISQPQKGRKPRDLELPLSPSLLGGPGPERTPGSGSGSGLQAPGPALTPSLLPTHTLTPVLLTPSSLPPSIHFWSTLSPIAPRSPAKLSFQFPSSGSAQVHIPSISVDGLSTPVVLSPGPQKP
# Summary of the method: as §1
# [3] = biological target: T3, GABPA (Homo sapiens, UniProt Q06546 1-454); details: protein: recombinant; tags: N-terminal GST; dsDNA, one strand shown
# T3 sequence: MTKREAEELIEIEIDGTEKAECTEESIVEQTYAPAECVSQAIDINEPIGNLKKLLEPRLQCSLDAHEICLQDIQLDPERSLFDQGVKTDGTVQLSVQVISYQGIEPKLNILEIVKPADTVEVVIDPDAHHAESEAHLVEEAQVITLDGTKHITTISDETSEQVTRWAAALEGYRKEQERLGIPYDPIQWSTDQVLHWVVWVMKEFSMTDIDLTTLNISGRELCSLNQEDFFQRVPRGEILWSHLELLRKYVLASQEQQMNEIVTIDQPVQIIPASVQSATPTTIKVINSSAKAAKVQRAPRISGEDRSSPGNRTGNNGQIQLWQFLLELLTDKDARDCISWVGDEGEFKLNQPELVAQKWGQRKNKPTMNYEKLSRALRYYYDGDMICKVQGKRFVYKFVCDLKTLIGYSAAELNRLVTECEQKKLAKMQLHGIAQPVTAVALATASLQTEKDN
# Summary of the method: as §1
# [4] = biological target: T4, ERG (Homo sapiens, UniProt P11308 1-479); details: protein: recombinant; tags: N-terminal GST; dsDNA, one strand shown
# T4 sequence: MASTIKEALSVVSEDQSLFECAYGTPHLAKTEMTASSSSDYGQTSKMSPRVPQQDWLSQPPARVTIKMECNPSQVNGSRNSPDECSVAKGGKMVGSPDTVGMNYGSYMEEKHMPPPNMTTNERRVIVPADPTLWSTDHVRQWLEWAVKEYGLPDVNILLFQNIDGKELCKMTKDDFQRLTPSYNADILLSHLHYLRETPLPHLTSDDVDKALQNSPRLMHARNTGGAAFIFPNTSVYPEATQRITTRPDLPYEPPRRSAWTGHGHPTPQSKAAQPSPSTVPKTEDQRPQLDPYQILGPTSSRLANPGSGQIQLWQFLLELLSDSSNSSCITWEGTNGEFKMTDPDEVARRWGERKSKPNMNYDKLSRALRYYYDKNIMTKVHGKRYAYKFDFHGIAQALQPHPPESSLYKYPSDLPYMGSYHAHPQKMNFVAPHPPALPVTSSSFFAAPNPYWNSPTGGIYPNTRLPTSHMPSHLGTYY
# Summary of the method: as §1
# [5] = biological target: ELF1 (Homo sapiens, UniProt P32519 1-619); details: protein: recombinant; tags: N-terminal GST; dsDNA, one strand shown
# Summary of the method: as §1
# [6] = biological target: T5, EHF (Homo sapiens, UniProt Q9NZC4 1-300); details: protein: recombinant; tags: N-terminal GST; dsDNA, one strand shown
# T5 sequence: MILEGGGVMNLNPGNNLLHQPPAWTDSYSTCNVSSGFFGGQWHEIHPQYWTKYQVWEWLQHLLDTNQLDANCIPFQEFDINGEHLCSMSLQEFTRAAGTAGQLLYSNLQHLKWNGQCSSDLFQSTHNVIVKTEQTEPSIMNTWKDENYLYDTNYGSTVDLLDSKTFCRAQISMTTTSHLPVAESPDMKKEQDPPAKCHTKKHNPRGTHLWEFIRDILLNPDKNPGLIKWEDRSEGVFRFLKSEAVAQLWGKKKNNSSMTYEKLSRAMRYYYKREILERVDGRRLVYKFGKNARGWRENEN
# Summary of the method: as §1
# [7] = biological target: SPI1 (Homo sapiens, UniProt P17947 1-270); details: protein: recombinant; tags: N-terminal GST; dsDNA, one strand shown
# Summary of the method: as §1
# [8] = biological target: SPIB (Homo sapiens, UniProt Q01892 1-262); details: protein: recombinant; tags: N-terminal GST; dsDNA, one strand shown
# Summary of the method: as §1
# [9] = biological target: T6, ELK3 (Homo sapiens, UniProt P41970 1-407); details: protein: recombinant; tags: N-terminal GST; dsDNA, one strand shown
# T6 sequence: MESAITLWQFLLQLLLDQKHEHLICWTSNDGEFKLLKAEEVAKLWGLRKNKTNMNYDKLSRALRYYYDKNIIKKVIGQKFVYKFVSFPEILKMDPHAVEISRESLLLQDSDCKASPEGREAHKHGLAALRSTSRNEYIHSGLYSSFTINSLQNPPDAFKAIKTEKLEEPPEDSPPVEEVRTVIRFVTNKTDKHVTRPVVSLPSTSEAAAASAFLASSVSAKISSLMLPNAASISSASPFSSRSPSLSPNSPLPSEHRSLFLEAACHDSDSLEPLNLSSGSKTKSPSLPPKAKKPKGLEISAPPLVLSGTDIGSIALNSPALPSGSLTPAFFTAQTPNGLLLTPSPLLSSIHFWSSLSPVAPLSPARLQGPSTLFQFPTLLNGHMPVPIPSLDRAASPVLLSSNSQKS
# Summary of the method: as §1
# [10] = biological target: T7, FEV (Homo sapiens, UniProt Q99581 1-238); details: protein: recombinant; tags: N-terminal GST; dsDNA, one strand shown
# T7 sequence: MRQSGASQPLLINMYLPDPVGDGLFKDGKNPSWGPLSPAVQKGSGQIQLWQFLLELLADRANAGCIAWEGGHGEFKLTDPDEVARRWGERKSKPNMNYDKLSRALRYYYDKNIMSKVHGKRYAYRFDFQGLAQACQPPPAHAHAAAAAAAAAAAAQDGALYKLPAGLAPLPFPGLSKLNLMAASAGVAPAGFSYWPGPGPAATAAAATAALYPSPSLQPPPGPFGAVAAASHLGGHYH
# Summary of the method: as §1
# [11] = biological target: ETV5 (Homo sapiens, UniProt P41161 1-510); details: protein: recombinant; tags: N-terminal GST; dsDNA, one strand shown
# Summary of the method: as §1
# [12] = biological target: HSF1 (Homo sapiens, UniProt Q00613 1-529); details: protein: recombinant; tags: N-terminal GST; chain copies: 3; dsDNA, one strand shown
# Summary of the method: as §1
# [13] = biological target: T8, SPIC (Homo sapiens, UniProt Q8N5J4 1-248); details: protein: recombinant; tags: N-terminal GST; dsDNA, one strand shown
# T8 sequence: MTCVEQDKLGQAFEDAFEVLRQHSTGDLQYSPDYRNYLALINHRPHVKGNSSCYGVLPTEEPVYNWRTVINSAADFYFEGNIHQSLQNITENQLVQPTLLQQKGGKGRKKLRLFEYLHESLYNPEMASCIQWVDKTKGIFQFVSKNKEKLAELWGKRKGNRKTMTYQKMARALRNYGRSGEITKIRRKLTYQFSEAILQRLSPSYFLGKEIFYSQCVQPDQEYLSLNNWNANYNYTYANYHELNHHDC
# Summary of the method: as §1
# [14] = biological target: ELF4 (Homo sapiens, UniProt Q99607 1-663); details: protein: recombinant; tags: N-terminal GST; dsDNA, one strand shown
# Summary of the method: as §1
# [15] = biological target: T9, ELK4 (Homo sapiens, UniProt P28324-2 1-405); details: protein: recombinant; tags: N-terminal GST; dsDNA, one strand shown
# T9 sequence: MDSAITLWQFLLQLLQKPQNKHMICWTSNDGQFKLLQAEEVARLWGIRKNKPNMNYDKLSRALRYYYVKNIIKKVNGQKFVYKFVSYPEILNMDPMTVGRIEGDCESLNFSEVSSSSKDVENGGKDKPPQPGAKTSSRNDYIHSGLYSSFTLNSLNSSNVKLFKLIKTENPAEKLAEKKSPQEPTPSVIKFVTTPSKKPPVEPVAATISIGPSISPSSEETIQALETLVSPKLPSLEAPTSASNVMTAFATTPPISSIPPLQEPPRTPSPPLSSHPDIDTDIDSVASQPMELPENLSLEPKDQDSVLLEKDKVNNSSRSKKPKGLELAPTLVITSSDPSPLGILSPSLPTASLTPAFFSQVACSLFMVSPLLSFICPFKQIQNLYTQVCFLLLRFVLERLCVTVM
# Summary of the method: as §1
# [16] = biological target: T10, ETV2 (Homo sapiens, UniProt O00321 1-342); details: protein: recombinant; tags: N-terminal GST; dsDNA, one strand shown
# T10 sequence: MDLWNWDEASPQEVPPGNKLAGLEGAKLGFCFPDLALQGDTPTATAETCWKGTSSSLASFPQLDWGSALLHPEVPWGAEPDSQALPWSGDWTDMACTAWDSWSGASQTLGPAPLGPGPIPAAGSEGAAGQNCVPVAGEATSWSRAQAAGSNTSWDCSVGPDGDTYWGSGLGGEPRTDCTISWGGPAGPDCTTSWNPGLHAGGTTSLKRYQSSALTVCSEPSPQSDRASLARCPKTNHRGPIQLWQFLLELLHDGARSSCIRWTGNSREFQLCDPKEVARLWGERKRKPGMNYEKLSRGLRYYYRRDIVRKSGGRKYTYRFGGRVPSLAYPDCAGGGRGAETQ
# Summary of the method: as §1
# [17] = biological target: T11, ELF3 (Homo sapiens, UniProt P78545 1-371); details: protein: recombinant; tags: N-terminal GST; dsDNA, one strand shown
# T11 sequence: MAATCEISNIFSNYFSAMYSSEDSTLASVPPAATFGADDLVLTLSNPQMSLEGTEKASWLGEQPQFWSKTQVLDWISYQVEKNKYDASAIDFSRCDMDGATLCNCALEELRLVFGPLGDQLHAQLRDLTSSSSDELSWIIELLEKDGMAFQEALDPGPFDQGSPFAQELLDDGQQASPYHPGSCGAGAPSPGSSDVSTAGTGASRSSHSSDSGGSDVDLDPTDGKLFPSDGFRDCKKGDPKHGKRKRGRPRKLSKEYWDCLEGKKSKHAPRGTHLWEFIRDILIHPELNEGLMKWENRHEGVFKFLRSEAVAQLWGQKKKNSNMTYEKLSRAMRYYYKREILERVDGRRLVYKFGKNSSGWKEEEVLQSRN
# Summary of the method: as §1
# [18] = biological target: CRX (Homo sapiens, UniProt O43186 1-299); details: protein: recombinant; tags: N-terminal GST; dsDNA, one strand shown
# Summary of the method: as §1
# [19] = biological target: ETV1 (Homo sapiens, UniProt P50549 1-477); details: protein: recombinant; tags: N-terminal GST; dsDNA, one strand shown
# Summary of the method: as §1
# Chain of ETV1 (P50549 whole entry): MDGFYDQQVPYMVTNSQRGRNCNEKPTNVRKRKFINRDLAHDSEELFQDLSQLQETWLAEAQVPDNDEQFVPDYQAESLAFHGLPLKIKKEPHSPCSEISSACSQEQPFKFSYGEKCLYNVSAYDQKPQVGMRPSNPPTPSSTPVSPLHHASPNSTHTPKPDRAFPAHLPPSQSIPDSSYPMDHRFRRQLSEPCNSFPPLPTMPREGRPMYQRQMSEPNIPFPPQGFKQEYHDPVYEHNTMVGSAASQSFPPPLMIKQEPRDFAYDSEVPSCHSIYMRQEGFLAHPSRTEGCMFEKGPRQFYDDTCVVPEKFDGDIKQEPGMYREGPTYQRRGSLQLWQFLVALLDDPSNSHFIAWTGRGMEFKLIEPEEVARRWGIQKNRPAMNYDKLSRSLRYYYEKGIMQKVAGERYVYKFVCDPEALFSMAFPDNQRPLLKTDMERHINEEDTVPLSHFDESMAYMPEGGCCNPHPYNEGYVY
# Chain of ETV5 (P41161 whole entry): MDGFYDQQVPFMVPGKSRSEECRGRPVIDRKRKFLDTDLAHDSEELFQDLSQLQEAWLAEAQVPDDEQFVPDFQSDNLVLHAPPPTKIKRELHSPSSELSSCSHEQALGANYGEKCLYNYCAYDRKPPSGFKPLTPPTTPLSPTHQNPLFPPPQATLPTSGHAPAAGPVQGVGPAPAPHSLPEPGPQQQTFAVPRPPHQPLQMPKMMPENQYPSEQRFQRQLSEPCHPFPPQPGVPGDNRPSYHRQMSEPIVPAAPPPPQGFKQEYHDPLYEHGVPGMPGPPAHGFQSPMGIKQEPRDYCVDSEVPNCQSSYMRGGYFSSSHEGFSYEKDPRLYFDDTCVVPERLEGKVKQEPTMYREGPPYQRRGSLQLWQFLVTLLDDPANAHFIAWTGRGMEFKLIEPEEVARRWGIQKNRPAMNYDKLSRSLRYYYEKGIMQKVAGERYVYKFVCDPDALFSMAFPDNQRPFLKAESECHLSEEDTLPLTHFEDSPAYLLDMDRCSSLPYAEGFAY
# Chain of HSF1 (Q00613 whole entry): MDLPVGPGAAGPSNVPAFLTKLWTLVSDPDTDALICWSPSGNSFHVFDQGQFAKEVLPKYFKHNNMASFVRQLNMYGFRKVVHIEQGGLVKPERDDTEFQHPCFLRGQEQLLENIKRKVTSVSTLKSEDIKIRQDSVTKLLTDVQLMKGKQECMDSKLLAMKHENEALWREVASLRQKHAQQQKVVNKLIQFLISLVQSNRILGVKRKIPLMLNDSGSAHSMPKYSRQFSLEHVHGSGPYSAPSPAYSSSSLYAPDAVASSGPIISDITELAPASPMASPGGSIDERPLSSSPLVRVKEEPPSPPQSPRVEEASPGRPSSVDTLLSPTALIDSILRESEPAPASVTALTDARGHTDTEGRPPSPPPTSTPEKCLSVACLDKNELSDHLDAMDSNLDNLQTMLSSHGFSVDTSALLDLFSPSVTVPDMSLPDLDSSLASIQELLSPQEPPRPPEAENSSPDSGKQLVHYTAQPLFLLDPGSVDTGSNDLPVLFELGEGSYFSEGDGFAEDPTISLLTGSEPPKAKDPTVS
# Chain of ELF4 (Q99607 whole entry): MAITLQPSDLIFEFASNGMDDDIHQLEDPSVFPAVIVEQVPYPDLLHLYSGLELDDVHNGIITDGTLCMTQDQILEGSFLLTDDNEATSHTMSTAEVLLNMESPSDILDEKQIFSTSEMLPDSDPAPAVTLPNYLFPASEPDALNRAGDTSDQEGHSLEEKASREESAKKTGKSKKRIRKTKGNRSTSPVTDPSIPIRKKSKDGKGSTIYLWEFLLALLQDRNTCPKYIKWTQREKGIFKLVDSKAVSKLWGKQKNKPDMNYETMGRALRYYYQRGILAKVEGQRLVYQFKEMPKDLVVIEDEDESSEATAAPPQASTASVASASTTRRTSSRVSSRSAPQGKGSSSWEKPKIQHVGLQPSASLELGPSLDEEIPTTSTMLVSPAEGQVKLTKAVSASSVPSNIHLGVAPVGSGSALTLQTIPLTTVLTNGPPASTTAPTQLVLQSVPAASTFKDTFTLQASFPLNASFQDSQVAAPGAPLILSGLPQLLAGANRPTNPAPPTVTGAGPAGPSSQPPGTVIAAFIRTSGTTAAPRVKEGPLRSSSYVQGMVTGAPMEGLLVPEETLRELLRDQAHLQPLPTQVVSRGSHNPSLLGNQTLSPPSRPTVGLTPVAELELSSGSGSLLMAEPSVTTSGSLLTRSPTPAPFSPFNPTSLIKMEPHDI
# Chain of SPIB (Q01892 whole entry): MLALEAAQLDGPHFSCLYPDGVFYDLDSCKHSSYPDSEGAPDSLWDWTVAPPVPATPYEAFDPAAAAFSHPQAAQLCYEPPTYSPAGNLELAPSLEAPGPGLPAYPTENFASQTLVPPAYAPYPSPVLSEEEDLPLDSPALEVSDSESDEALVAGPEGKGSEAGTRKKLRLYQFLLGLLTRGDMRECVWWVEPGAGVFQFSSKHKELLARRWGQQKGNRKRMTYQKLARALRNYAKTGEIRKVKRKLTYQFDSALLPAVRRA
# Chain of CRX (O43186 whole entry): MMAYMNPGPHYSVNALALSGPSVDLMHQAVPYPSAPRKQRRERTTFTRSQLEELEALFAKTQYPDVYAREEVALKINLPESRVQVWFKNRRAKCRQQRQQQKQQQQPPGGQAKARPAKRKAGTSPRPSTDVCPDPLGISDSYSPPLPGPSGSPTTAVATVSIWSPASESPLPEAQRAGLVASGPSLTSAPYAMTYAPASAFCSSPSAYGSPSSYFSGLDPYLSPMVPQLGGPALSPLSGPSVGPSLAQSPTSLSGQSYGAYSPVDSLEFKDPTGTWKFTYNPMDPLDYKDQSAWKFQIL
# Chain of ELF1 (P32519 whole entry): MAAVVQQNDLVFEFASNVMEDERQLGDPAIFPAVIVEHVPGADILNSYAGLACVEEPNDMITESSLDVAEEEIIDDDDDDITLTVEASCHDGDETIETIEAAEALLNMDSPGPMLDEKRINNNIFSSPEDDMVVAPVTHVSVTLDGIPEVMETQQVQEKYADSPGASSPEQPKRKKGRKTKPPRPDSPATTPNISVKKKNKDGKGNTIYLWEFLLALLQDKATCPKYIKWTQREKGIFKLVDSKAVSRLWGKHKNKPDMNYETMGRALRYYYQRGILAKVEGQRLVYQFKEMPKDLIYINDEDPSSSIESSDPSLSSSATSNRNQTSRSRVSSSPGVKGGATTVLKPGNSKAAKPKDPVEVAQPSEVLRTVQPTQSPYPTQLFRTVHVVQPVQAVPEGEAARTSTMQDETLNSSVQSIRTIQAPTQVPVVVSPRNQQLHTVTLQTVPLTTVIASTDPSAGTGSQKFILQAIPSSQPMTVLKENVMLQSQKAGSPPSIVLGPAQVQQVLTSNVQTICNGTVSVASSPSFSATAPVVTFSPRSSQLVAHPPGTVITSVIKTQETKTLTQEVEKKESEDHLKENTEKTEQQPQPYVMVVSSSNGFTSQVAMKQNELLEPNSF
sequence,measurement,setting,value
CTGCGC,binding signal,[1],"1.18 fold enrichment (6-mer frequency, TF over GST control)"
same,binding signal,[2],"1.4 fold enrichment (6-mer frequency, TF over GST control)"
same,binding signal,[3],"1.34 fold enrichment (6-mer frequency, TF over GST control)"
same,binding signal,[4],"1.37 fold enrichment (6-mer frequency, TF over GST control)"
same,binding signal,[5],"1.45 fold enrichment (6-mer frequency, TF over GST control)"
same,binding signal,[6],"1.4 fold enrichment (6-mer frequency, TF over GST control)"
same,binding signal,[7],"1.31 fold enrichment (6-mer frequency, TF over GST control)"
same,binding signal,[8],"1.34 fold enrichment (6-mer frequency, TF over GST control)"
same,binding signal,[9],"1.22 fold enrichment (6-mer frequency, TF over GST control)"
same,binding signal,[10],"1.38 fold enrichment (6-mer frequency, TF over GST control)"
same,binding signal,[11],"1.34 fold enrichment (6-mer frequency, TF over GST control)"
same,binding signal,[12],"1.1 fold enrichment (6-mer frequency, TF over GST control)"
same,binding signal,[13],"1.22 fold enrichment (6-mer frequency, TF over GST control)"
same,binding signal,[14],"1.32 fold enrichment (6-mer frequency, TF over GST control)"
same,binding signal,[15],"1.2 fold enrichment (6-mer frequency, TF over GST control)"
same,binding signal,[16],"1.46 fold enrichment (6-mer frequency, TF over GST control)"
same,binding signal,[17],"1.27 fold enrichment (6-mer frequency, TF over GST control)"
same,binding signal,[18],"1.11 fold enrichment (6-mer frequency, TF over GST control)"
same,binding signal,[19],"1.58 fold enrichment (6-mer frequency, TF over GST control)"
